High-throughput results deposited in PubChem BioAssay by NMMLSC.
Bim-Bcl-W: disrupts Bim peptide binding to human Bcl-W | Q92843 | bead-based flow cytometry | inhibition, % at 10 µM | 190,000 tested, 0.02% active;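 note: 0% = bound tracer without compound and 100% = peptide blocker; higher means less fluorescent Bim peptide bound to Bcl-W beads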
Bim-Bcl-2: inhibitors of Bim-Bcl-2 interaction, human; Bead-based flow cytometry, Bim peptide-Bcl-2 binding; inhibition, % at 10 µM; 190,000 tested, 0.06% active; in the data active = inhibition above about 40%;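 note: 0% = no compound wells with probe peptide and 100% = reference peptide inhibitor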
Target sequence (P10415 whole entry, looked up): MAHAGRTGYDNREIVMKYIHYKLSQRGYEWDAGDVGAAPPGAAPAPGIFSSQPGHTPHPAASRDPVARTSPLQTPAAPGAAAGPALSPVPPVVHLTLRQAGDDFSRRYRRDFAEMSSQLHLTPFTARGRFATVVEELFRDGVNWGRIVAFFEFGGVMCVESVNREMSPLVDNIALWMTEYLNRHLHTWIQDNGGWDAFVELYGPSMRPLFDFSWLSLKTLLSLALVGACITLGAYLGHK
Bcl-XL Bim block: disrupts Bim peptide binding to human Bcl-XL; Q07817; 190,000 tested, 0.04% active; inhibition, % at 10 µM; bead flow cytometry, fluorescence
Bim-Bfl-1: human Bim-Bfl-1 interaction inhibition; Q16548; inhibition, % at 10 µM; Bead-based flow cytometry, Bim-Bfl-1 binding inhibition; AID 1008; 190,000 tested, 0.12% active;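 note: 0% = wells without compound plus tracer and 100% = blocker peptide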
Target sequence (Q16548 whole entry, looked up): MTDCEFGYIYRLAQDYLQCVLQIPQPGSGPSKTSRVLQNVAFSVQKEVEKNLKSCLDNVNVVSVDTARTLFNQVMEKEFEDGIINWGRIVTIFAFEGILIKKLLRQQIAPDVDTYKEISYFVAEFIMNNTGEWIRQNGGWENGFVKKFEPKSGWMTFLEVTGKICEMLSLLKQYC
Bcl-B Bim block: inhibitors of Bim-Bcl-B interaction, human; Q9HD36; bead-based flow cytometry, Bim peptide-Bcl-B binding; inhibition, % at 10 µM; 190,000 tested, 0.073% active; AID 951;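 note: 0% = tracer peptide without compound and 100% = reference inhibitor peptide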
Bim-Bcl-XL DR: dose-response confirmed modulator of Bim binding to human Bcl-XL. shares compounds with Bim-Bfl-1. bead-based flow cytometry. inhibition of binding at 100 µM. 40 tested, under 10 active. AID 2084; call rule not given here
* = called active by the depositor; x = not tested or not shown. Most compounds without a hit are left out; they make up all but 0.18% or so of the library. Cut-off read from the data, not from the text of the source, unless noted: active = inhibition above about 40%.

SMILES	Bim-Bcl-W	Bim-Bcl-2	Bcl-XL Bim block	Bim-Bfl-1	Bcl-B Bim block	others
COc1cc(NC(=O)c2ccc3c(c2)OCO3)c2ncccc2c1	0	-3	-1	0	-2
COc1ccc(N2C(=O)C(Cl)=C(Oc3cccc(OC)c3)C2=O)cc1	0	2	-8	43*	-39	Bim-Bcl-XL DR=-8.2
CCn1c(C)c(/C=N/Nc2nc3ccccc3s2)c2ccccc21	21	87*	23	x	x
O=C(Nc1ccc(N2CCOCC2)cc1)Nc1ccc2nc(-c3ccco3)c(-c3ccco3)nc2c1	14	5	6	29	0
CC(C)=C1C(=O)NN(c2ccc(C)c(Cl)c2)C1=O	48*	36	50*	43*	56*
Cc1ccc(C(=O)N(CCCN(C)C)c2nc3ccc(Cl)cc3s2)cc1C	4	82*	8	57*	79*
CC(C)c1ccc(S(=O)(=O)/N=C2/C=CC(=O)c3ccccc32)cc1	9	6	1	42*	-16
CCC(=O)N(CC)C1=C(O)c2ccccc2C(=O)C1=O	10	7	5	52*	11
O=[N+]([O-])c1c(NCCCO)cc(Sc2nc3ccccc3s2)c2nonc12	8	8	1	61*	3	Bim-Bcl-XL DR=-1
O=C(O)CC/C(=C\c1cc([N+](=O)[O-])ccc1Cl)c1nc2ccccc2s1	33	28	40*	24	37
Cc1ccc(-n2c(-c3ccncc3)n[nH]c2=S)c(C)c1	-2	0	0	1	-3
CC(=O)Nc1ccc(-n2cc(-c3ccccc3)[nH]c2=S)cc1	-1	-1	-5	27	-37	Bim-Bcl-XL DR=-10
Cc1cccc(NCN2C(=O)c3ccccc3C2=O)c1	-2	0	-7	-5	1
N/C(Cc1ccc(Cl)c(Cl)c1)=N\OC(=O)c1cccs1	15	29	8	14	41*
O=C(COc1ccc(Br)cc1CNC1CCCCC1)NCCc1ccccc1	-7	78*	1	54*	67*
OCCCNC(=S)Nc1ccc2nc(-c3ccccn3)c(-c3ccccn3)nc2c1	5	-1	-14	-8	-10
Cc1ccc2nc(Cl)c(/C=N/Nc3nc(C)cc(C)n3)c(=O)n2c1	2	3	1	-3	6
Cc1nc(NCCCn2ccnc2)c2ccccc2n1	1	-3	0	0	-1
CN(Cc1ccccc1)C(=O)CSc1nnc(-c2ccco2)n1-c1ccccc1	-2	7	-2	4	0
Cc1ccc(NC2=C(NC(=O)c3ccccc3)C(=O)c3ccccc3C2=O)cc1Cl	23	13	1	50*	0
COc1cccc(/C=N/Nc2nn3cnnc3c3ccccc23)c1	24	-4	5	-12	17
CC(C)(C)c1nn2cnnc2n(/N=C/c2ccccc2)c1=O	-3	-4	-5	-1	0
Oc1ccc(NCc2ccccc2OCc2ccccc2)cc1	16	11	1	34	-10	Bim-Bcl-XL DR=-0.78
Cc1nc(=S)c2ccccc2[nH]1	11	87*	15	68*	85*
O=[N+]([O-])c1cc(Cl)ccc1N1CCCC1	0	-2	0	-9	-2
SMILES	Bim-Bcl-W	Bim-Bcl-2	Bcl-XL Bim block	Bim-Bfl-1	Bcl-B Bim block	others
O=C(c1cc(=O)c2ccccc2o1)N1CCN(c2cccc(Cl)c2)CC1	3	-3	0	-8	0
Cc1nnc(Sc2cc(NCCCO)c([N+](=O)[O-])c3nonc23)s1	5	6	1	29	5
O=C1c2ccccc2-c2onc3ccc(NCCCn4ccnc4)c1c23	94*	88*	100*	79*	92*
COc1cc(/C=N/Nc2nn3cnnc3c3ccccc23)ccc1O	27	8	42*	3	27
Cc1ccc(-n2ccc(=O)c(-c3ccnc(SCc4cccc(Cl)c4)n3)n2)cc1	15	79*	12	56*	74*
Cc1nnc(Sc2cc(NCCO)c([N+](=O)[O-])c3nonc23)s1	14	12	3	55*	0	Bim-Bcl-XL DR=8.4
O=C1C(Cl)=C(N2CCN(c3ccccc3[N+](=O)[O-])CC2)C(=O)c2ccccc21	27	15	1	68*	-17	Bim-Bcl-XL DR=4.3
Cc1cc2nc(/C(C#N)=C/c3ccncc3)[nH]c2cc1C	47*	44*	39	38	34
O=C(NCc1ccccc1)c1ccc2nc(-c3ccco3)c(-c3ccco3)nc2c1	19	17	7	43*	5	Bim-Bcl-XL DR=15
CCC/C=C(\CCC)C(NS(=O)(=O)c1cccc2cccnc12)c1ccc(C(=O)OC)cc1 (configuration not stated)	0	-1	-2	2	-2
COc1ccc(N2C(=O)C(Cl)=C(NC3C(=O)N(c4ccccc4)N(C)C3C)C2=O)cc1 (configuration not stated)	x	x	x	x	x	Bim-Bcl-XL DR=-3.9
CN(C)/C=C(\C#N)C(=O)N/N=C/c1ccc(Cl)cc1	-2	-5	0	-7	-6
COc1ccc(/C=C/C(=O)NC2CCCCCCC2)cc1S(=O)(=O)N1CCOCC1	-2	0	-4	0	-5
Cc1nc2ccc(NC(=O)c3ccc(Cl)c([N+](=O)[O-])c3)cc2s1	-6	-6	-7	-5	-7
Cc1ccc(CNC(=O)CCCC(=O)Nc2cc(C)on2)cc1	-4	-3	-4	-7	-8
CC(=O)OCCCNc1cc(Sc2ccc(C)cc2)c2nonc2c1[N+](=O)[O-]	1	0	-3	-3	-10
O=C(NCCCO)Nc1ccc2nc(-c3ccco3)c(-c3ccco3)nc2c1	46*	46*	29	65*	28
Cc1ccc(NCC(=O)c2ccccc2)cc1Cl	0	13	13	9	5
Cc1ccc2nc(C)c(C(=O)NN=C3CCCCCC3)n2c1	-2	-7	-4	-9	-6
CCC(=O)N(C1=C(NC)C(=O)c2ccccc2C1=O)C(C)C	-2	-3	-1	-4	-3
Cc1cc(C)c(OCC(=O)Nc2nc3ccccc3[nH]2)c(C)c1	-4	-5	-4	-11	-3
COc1ccc(N(C)C(=O)c2ccc3snnc3c2)cc1	0	-8	-4	-6	-4
